Experimental data as given in PubChem BioAssay (NCI).
The panel holds about 83,000 compounds, 20% with a hit somewhere; the sample as a whole holds those more often.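 Treatment: one concentration, 48 hours, 96-well format. Scoring: percent growth, with anything below 10 considered active.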 The source made the active and inactive calls.

What follows are compounds tested on SF-539 CNS (assay: NCI-60 one-dose screen, 48 h (100 = growth as untreated, 0 = no growth, -100 = all killed)). Conditions: 10 µM unless noted.

SMILES | growth
CC(=O)Nc1nc(C(=O)N2N=C(C)/C(=C/c3cccs3)C2=O)cs1 | 103% (inactive)
COc1ccc(-c2nnc(COc3ccc(NC(=O)Nc4ccc(Cl)c(C(F)(F)F)c4)cc3F)o2)cc1 | 0.516% (active)
COc1ccc(OC)c(NC(=O)c2cc(S(=O)(=O)N3CCc4ccccc43)ccc2OC)c1 | 82.9% (inactive)
CC(C)(C)c1cc(-c2nc3ccc(N4CCN(CCO)CC4)cc3[nH]2)cc(C(C)(C)C)c1O | 55.3% (inactive)
COc1cc2oc(-c3cccc(NC(=O)Nc4ccc5c(c4)OCO5)c3)cc(=O)c2c(OC)c1OC | 81.8% (inactive)
COc1ccc(NC(=O)/N=c2\oc3c(OC)cccc3cc2-c2cc3ccccc3[nH]2)cc1 | 35.3% (inactive)
CCN1C(=S)N(CC)C2Nn3c(s/c(=C4\C(=O)N(C)c5ccccc54)c3=O)=NC21 (stereo not drawn) | 6.07% (active)
COc1ccc(/C=C2\Oc3cc(OCCN4CCCC4)ccc3C2=O)c(OC)c1 | 87.4% (inactive)
COc1ccc(C2CC(c3cccs3)=NN2c2ccc(S(=O)(=O)NC(=O)NCc3cccc(OC)c3)cc2)cc1 (stereo not drawn) | 104% (inactive)
O=C(Nc1cccc(C(F)(F)F)c1)Nc1ccc(OCc2nnc(-c3ccccc3)o2)c(F)c1 | 27.8% (inactive)
NC(=O)c1c(NC(=O)c2ccc(OCC3CCCO3)cc2)sc2c1CCCC2 (stereo not drawn) | 100% (inactive)
CC(C)(C)OC(=O)N1C/C(=C\c2cccs2)C(=O)/C(=C/c2cccs2)C1 | 99% (inactive)
COc1ccc(-c2nnc(COc3ccc(NS(=O)(=O)c4ccc(OC)cc4)cc3F)o2)cc1 | 80.5% (inactive)
